The nature of assay [1]: Nuclear factor erythroid 2-related factor 2/antioxidant responsive element (Nrf2/ARE) small molecule agonists: qHTS cell viability counter screen in human keratinocytes (AID 1919968; active = well fitted curve in the direction sought with a large enough effect in the repeat runs; an effect the other way counts as inactive or inconclusive; note: nearly all actives have a fitted effect of over 55% in size). In outline:
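After a 5 h attachment period, ARE-reporter keratinocytes were dosed with compounds in DMSO and then cultured 23 h at 37 C. Cell viability came from CellTiter-Fluor signal read after a further 1 h.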

Assay [2] is described as follows: Nuclear factor erythroid 2-related factor 2/antioxidant responsive element (Nrf2/ARE) small molecule agonists: luciferase reporter gene qHTS assay in human keratinocytes (AID 1919969). Note: nearly all actives have a fitted effect of over 35% in size. Note: potency is the fitted concentration of half-maximal effect.
The target in assay [3] is Gonadotropin-releasing hormone receptor (Homo sapiens) (UniProt P30968). As to the kind of experiment: Human gonadotropin-releasing hormone receptor (GnRHR) small molecule agonists, calcium flux assay in GnRHR-HEK293 cells (AID 1920063). Note: nearly all actives have a fitted effect of over 35% in size. In outline:
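We seeded human GnRHR-expressing HEK293 cells for 18 hours, loaded them with calcium dye for an hour at 37 C, added test compounds, and recorded fluorescence intensity kinetically for three minutes.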

Assay [4] addresses KiSS-1 receptor (Homo sapiens) (UniProt Q969F8). Put plainly: Human kisspeptin (KISS1R) small molecule agonists, calcium flux assay in KISS1R-HEK293 cells (AID 1920064; active = well fitted curve in the direction sought with a large enough effect in the repeat runs; an effect the other way counts as inactive or inconclusive). The procedure, abridged: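 Kinetic calcium assay, 1 s sampling over 3 min at Ex/Em 480/540, in HEK293 cells engineered with human KISS1R; compounds delivered in DMSO after 1 h dye loading.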
Assay [5] is described as follows: G protein-coupled receptor (GPCR) small molecule agonists, calcium flux assay: HEK293 wild type cell line counter screen (AID 1920065). The procedure, abridged: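 Calcium-sensitive dye, loaded 1 h at 37 C into cells cultured 18 h, reports compound-evoked calcium release as fluorescence (Ex/Em 480/540), measured over 3 min. Agonist mode; 15-point titrations, triplicate.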

A short description of assay [6]: p53 small molecule agonists, cell-based qHTS assay with human liver microsomes (AID 1963577). In outline: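 Fluorescence of the beta-lactamase reporter in p53RE-bla cells, detected with LiveBLAzer substrate (2 h, room temperature, dark), served as the read-out after 16 h compound exposure at 37 C with human liver microsomes and NADPH, each 0.5 mg/mL final.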
Assay [7] can be described thus: p53 small molecule agonists, cell-based qHTS assay with rat liver microsomes (AID 1963578). The procedure, abridged: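 Cells carrying a p53 response element–beta-lactamase reporter were plated and rested 5 h, then dosed with compound in DMSO plus rat liver microsomes and NADPH, each at 0.5 mg/mL final. After 16 h at 37 C, LiveBLAzer substrate was added for 2 h.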

Assay [8] can be described thus: p53 small molecule agonists, cell-based qHTS assay with human liver microsomes: qHTS cell viability counter screen (AID 1963579). Note: nearly all actives have a fitted effect of over 45% in size. The procedure, abridged:
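Cytotoxicity counter screen: p53RE-bla, 4,000 cells/well; 5 h settle, 37 C/5% CO2; cpd + HLM 0.5 mg/mL + NADPH 0.5 mg/mL (final); 16 h, 37 C; CellTiter-Glo, 30 min RT, luminescence.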

Assay [9] in a line: p53 small molecule agonists, cell-based qHTS assay with rat liver microsomes: qHTS cell viability counter screen (AID 1963580). Note: nearly all actives have a fitted effect of over 45% in size. In outline: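 HCT-116 p53RE-bla, 4,000 cells/well, 5 h pre-incubation; cpd + rat liver microsomes 0.5 mg/mL + NADPH 0.5 mg/mL (final); 16 h, 37 C; CellTiter-Glo, 30 min RT; luminescence.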
Assay [10] in a line: p53 small molecule agonists, cell-based qHTS assay: qHTS cell viability counter screen (AID 1963581). Note: nearly all actives have a fitted effect of over 45% in size. In outline:
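Following 5 h attachment, HCT-116 p53RE-bla cells took up compound for 16 h at 37 C; the reporter was read with B/G FRET substrate (2 h RT), and viability then via CellTiter-Glo ATP luminescence.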

The nature of assay [11]: p53 small molecule agonists, cell-based qHTS assay (AID 1963582; active = well fitted activation curve with a large enough effect in the signal ratio in the repeat runs, not every such curve was filed as active; the % refers to the signal ratio). In outline:
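In this cell-based concentration-response screen, a p53 response element drives beta-lactamase; cells received DMSO-borne compounds after 5 h culture and were incubated a further 16 h before FRET substrate development.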

The target in assay [12] is 5-hydroxytryptamine receptor 2A (Homo sapiens) (UniProt P28223). As to the kind of experiment: 5-hydroxytryptamine receptor 2A (HTR2A) small molecule antagonists, cell-based qHTS assay (AID 1963586). Note: nearly all actives have a fitted effect of over 45% in size. The procedure, abridged: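 Antagonist-mode intracellular calcium assay: DOI (4 nM) added after 5 min compound pre-incubation at room temperature to dye-loaded HTR2A-CHO cells. Fluorescence followed for 3 min, sampled every second.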

Assay [13] has the same target. Put plainly: 5-hydroxytryptamine receptor 2A (HTR2A) small molecule agonists, cell-based qHTS assay (AID 1963587). Note: nearly all actives have a fitted effect of over 30% in size. The procedure, abridged: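 Kinetic calcium-flux fluorescence (2 min, 1 sec intervals) after compound addition in agonist mode. HTR2A-CHO cells were cultured 18 h, then dye-loaded 1 h at 37 C.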
Assay [14] addresses Muscarinic acetylcholine receptor M1 (Homo sapiens) (UniProt P11229). As to the kind of experiment: Cholinergic receptor muscarinic 1 (CHRM1) small molecule agonists, cell-based qHTS assay (AID 1963589). Note: nearly all actives have a fitted effect of over 35% in size. In outline: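 Measures agonist-induced intracellular calcium rise. Stable human CHRM1 CHO line, 1 h dye load at 37 C, compounds from DMSO, kinetic fluorescence read.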
A short description of assay [15]: cAMP Responsive Elements (CRE) small molecule agonists, cell-based qHTS assay (AID 1963590). The procedure, abridged: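 A CRE-responsive beta-lactamase reporter in HEK 293T cells was used. Treatment ran 3 h at 37 C; detection used LiveBLAzer B/G FRET substrate for 2 h at room temperature.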
Assay [16] is described as follows: cAMP Responsive Elements (CRE) small molecule antagonists, cell-based qHTS assay (AID 1963591; active = well fitted inhibition curve with a large enough effect in the signal ratio in the repeat runs, not every such curve was filed as active; the % refers to the signal ratio). In outline:
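HEK293T cells carrying a CRE-driven beta-lactamase reporter receive compound and NKH477 (0.25 uM final) for 3 h. Fluorescence from LiveBLAzer B/G FRET substrate is read after 2 h at room temperature.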

Assay [17] has as its target Beta-2 adrenergic receptor (Homo sapiens) (UniProt P07550). As to the kind of experiment: Adrenergic beta2 receptor (ADRB2) small molecule antagonists, cell-based qHTS assay (AID 1963592). Note: series mostly up to about 92 µM; nearly all actives have a fitted effect of over 50% in size. In outline: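 Cells (CHO, stable ADRB2 overexpression) incubated 18-20hr at 37C; compounds added from DMSO; agonist mix (1nM isoproterenol, 100uM IBMX, 25uM Ro-20-1724) added; 0.5hr RT; d2-cAMP and anti-cAMP-cryptate added; 1hr RT; 665/615 nm read.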

The target in assay [18] is D(2) dopamine receptor (Homo sapiens) (UniProt P14416). As to the kind of experiment: Dopamine D2 receptor (DRD2) small molecule antagonists, cell-based qHTS assay (AID 1963595; active = well fitted inhibition curve with a large enough effect in the signal ratio in the repeat runs, with a control signal flat; the % refers to the signal ratio). In outline: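 Human DRD2 antagonist qHTS measuring cAMP by HTRF. The cells are exposed to compound for 10 min, then to NKH477 (200 nM) and quinpirole (12 nM) for 30 min at RT, with Ro20-1724 (0.1 mM) present throughout.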

Assay [19] has the same target. As to the kind of experiment: Dopamine D2 receptor (DRD2) small molecule agonists, cell-based qHTS assay (AID 1963594). Note: nearly all actives have a fitted effect of over 35% in size. The procedure, abridged:
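cAMP accumulation in DRD2-HEK293 cells measured by HTRF after 1 h detection; compounds added 10 min before NKH477 (200nM […]) forskolin-analogue stimulation, 30 min at room temperature, with Ro20-1724 present at 0.1 mM final.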

Unmarked numbers belong to inactive results. Results filed as inconclusive are left out. Active and inactive are the calls of the source. Unless noted, calls come from the whole dose curve.

KiSS-1 receptor (Homo sapiens), sequence (Q969F8 whole entry, looked up): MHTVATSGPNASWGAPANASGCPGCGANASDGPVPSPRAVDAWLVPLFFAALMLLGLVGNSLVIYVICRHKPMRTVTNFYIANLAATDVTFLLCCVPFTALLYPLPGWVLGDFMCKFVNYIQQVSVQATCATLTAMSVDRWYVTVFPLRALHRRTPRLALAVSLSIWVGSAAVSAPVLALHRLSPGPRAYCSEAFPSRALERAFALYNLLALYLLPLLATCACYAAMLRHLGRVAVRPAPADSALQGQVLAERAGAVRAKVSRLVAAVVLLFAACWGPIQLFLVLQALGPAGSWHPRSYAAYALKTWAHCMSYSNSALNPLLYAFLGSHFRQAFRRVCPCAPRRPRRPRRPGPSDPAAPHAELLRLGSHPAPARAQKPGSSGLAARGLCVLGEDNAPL
5-hydroxytryptamine receptor 2A (Homo sapiens), sequence (P28223 whole entry, looked up): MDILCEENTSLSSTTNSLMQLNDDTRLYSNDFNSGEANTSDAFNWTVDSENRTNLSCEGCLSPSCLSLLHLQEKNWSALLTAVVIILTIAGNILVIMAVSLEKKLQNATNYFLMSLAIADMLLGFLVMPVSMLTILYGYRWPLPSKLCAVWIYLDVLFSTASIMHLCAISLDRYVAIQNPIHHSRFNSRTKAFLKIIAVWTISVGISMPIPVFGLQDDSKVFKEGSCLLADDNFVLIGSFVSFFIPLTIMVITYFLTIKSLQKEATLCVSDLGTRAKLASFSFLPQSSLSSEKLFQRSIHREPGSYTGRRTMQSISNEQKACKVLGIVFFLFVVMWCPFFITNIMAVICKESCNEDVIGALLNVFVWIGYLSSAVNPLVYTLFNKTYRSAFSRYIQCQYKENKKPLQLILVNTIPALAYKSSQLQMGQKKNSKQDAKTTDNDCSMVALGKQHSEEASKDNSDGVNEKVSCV
Gonadotropin-releasing hormone receptor (Homo sapiens), sequence (P30968 whole entry, looked up): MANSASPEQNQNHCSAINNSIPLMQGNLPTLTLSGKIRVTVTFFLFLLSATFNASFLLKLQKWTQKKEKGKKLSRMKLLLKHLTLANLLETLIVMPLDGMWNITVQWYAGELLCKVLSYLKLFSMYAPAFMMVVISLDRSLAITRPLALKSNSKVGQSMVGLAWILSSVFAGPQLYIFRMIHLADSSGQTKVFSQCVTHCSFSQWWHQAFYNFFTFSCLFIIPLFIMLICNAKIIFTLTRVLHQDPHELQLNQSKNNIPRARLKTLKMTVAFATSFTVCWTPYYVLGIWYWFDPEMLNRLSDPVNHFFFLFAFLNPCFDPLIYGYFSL
D(2) dopamine receptor (Homo sapiens), sequence (P14416 whole entry, looked up): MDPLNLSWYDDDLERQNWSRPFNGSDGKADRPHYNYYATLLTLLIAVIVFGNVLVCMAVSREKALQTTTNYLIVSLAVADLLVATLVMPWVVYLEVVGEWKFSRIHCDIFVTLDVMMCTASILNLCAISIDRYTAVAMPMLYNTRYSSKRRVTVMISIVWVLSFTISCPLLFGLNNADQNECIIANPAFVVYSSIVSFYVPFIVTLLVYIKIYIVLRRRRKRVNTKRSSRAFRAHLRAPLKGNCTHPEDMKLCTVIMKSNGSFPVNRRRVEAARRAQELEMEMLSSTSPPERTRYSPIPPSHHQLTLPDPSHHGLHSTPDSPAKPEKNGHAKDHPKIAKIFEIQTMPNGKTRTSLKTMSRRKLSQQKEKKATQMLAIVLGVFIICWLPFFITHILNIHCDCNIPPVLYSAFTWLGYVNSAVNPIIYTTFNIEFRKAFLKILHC
Beta-2 adrenergic receptor (Homo sapiens), sequence (P07550 whole entry, looked up): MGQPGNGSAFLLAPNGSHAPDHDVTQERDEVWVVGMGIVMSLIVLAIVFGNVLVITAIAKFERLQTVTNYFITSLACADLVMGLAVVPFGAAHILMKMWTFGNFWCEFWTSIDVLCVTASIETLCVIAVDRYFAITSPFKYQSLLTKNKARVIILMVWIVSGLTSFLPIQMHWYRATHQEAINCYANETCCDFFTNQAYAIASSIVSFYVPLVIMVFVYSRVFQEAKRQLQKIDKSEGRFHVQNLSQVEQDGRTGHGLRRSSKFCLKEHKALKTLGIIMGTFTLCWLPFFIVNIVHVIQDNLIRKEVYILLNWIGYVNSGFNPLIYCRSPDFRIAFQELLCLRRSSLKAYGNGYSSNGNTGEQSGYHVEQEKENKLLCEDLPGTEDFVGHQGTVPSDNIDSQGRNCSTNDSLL
Muscarinic acetylcholine receptor M1 (Homo sapiens), sequence (P11229 whole entry, looked up): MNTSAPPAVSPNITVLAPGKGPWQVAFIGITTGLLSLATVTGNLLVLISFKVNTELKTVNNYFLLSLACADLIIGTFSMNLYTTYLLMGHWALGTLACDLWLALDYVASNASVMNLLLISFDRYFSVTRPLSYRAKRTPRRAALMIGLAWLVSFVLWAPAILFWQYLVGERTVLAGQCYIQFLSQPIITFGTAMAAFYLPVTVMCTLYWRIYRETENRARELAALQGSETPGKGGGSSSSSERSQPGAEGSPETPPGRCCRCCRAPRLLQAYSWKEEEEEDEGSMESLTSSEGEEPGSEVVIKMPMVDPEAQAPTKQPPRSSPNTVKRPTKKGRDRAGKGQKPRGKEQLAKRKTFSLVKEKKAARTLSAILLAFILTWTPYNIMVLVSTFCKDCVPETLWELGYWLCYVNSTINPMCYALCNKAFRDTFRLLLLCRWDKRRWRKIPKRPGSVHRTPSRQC

Turning to `[Cu+]`, the Potency entry in assay [1], in [3], in [6], in assay [7], in assay [8] and in [9] was “inactive” in each case. Also, the Potency result in assay [10], in [11], in [12], in assay [13], in [14] and in [15] was “inactive” throughout. Moreover, the Potency result in assay [16], in assay [17] and in [18] was “inactive” each time. In addition, the Potency in assay [2] was 54.5 µM (active). In addition, the result in assay [4] and in [5] was inactive.

Consider `CO[Si](OC)(OC)OC`, for which the Potency entry in assay [1], in assay [2], in [3], in assay [6], in assay [7] and in assay [8] was “inactive” in each case. The Potency entry in assay [9], in [10], in [11], in assay [12], in assay [13] and in [14] was “inactive” throughout. For the same molecule, the Potency entry in assay [15], in assay [16], in assay [17], in [19] and in [18] was “inactive” throughout. Also, the result in [4] and in assay [5] was inactive.

For the molecule `CCOC(=O)C1=NOC(c2ccccc2)(c2ccccc2)C1`, the Potency result in [1], in assay [2], in assay [3], in [6], in assay [7] and in assay [8] was “inactive” in each case. Further, the Potency result in [9], in assay [10], in assay [11], in assay [12], in [13] and in [14] was “inactive” in each case. Besides, the Potency entry in assay [15], in [17] and in assay [18] was “inactive” throughout. Moreover, the outcome in [4] and in assay [5] was inactive.

On to `CC(=O)Nc1ccc(C)cc1C`, for which the Potency entry in assay [1], in [2], in assay [3], in assay [6], in assay [7] and in [8] was “inactive” in each case. In addition, the Potency result in assay [9], in [10], in assay [11], in [12], in assay [13] and in assay [14] was “inactive” in each case. For the same molecule, the Potency result in assay [15], in assay [16], in assay [17], in assay [19] and in assay [18] was “inactive” in each case. For the same molecule, the outcome in assay [4] and in assay [5] was inactive.

For `CCCCCCC/C=C/C=O`, the Potency entry in assay [1], in assay [2], in [3], in assay [6], in [7] and in [8] was “inactive” throughout. Also, the Potency result in assay [9], in [10], in assay [11], in assay [12], in assay [13] and in assay [14] was “inactive” in each case. Moreover, the Potency result in assay [16], in assay [17], in [19] and in assay [18] was “inactive” in each case. Besides, the outcome in assay [4] and in assay [5] was inactive.

Consider `COC(C)(OC)OC`, for which the Potency entry in assay [1], in [2], in [3], in [6], in [7] and in [8] was “inactive” each time. Also, the Potency entry in [9], in assay [10], in assay [11], in assay [12], in [13] and in assay [14] was “inactive” each time. Also, the Potency entry in assay [15], in assay [17], in assay [19] and in assay [18] was “inactive” in each case. The outcome in [4] and in [5] was inactive.

On to `Cc1cc(C(=O)O)ccc1[N+](=O)[O-]`, for which the Potency result in [1], in assay [2], in assay [3], in assay [6], in [7] and in [8] was “inactive” throughout. The Potency entry in assay [9], in [10], in assay [11], in assay [12], in assay [13] and in [14] was “inactive” in each case. Besides, the Potency entry in [16], in assay [19] and in [18] was “inactive” throughout. Further, the outcome in [4] and in assay [5] was inactive.

`CCC1(C)C(=O)N(Cl)C(=O)N1Cl` (stereo not given): the Potency result in assay [1], in [2], in assay [3], in assay [6], in assay [7] and in assay [8] was “inactive” throughout. Also, the Potency result in assay [9], in assay [10], in assay [11], in [12], in assay [13] and in [14] was “inactive” in each case. Further, the Potency entry in assay [15], in [16], in assay [17], in [19] and in [18] was “inactive” throughout. For the same molecule, the result in assay [4] and in assay [5] was inactive.

Source of the values: PubChem BioAssay (Tox21).
